# Test results from PubChem BioAssay (NCI).
# Compounds without any hit were thinned out: in the full panel of roughly 83,000, 20% have a hit.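 96-well plates, one dose, 48 hours. Percent growth reported; active if below 10.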 The source made the active and inactive calls.
# Tests used:
# Assay in all cases: NCI-60 one-dose screen, 48 h (100 = growth as untreated, 0 = no growth, -100 = all killed)
# Settings in all cases: 10 µM unless noted
# SK-MEL-2 melanoma = tested on: SK-MEL-2 melanoma
# EKVX NSCLC = tested on: EKVX NSCLC
# SN12C renal = tested on: SN12C renal
# UO-31 renal = tested on: UO-31 renal
# TK-10 renal = tested on: TK-10 renal
# ACHN renal = tested on: ACHN renal
# CAKI-1 renal = tested on: CAKI-1 renal
# A498 renal = tested on: A498 renal
# CCRF-CEM leukemia = tested on: CCRF-CEM leukemia
# SR leukemia = tested on: SR leukemia
# RPMI-8226 leukemia = tested on: RPMI-8226 leukemia
# OVCAR-8 ovarian = tested on: OVCAR-8 ovarian
# OVCAR-5 ovarian = tested on: OVCAR-5 ovarian
# OVCAR-4 ovarian = tested on: OVCAR-4 ovarian
# SK-OV-3 ovarian = tested on: SK-OV-3 ovarian
# IGROV1 ovarian = tested on: IGROV1 ovarian
# OVCAR-3 ovarian = tested on: OVCAR-3 ovarian
# HS 578T breast = tested on: HS 578T breast
# NCI/ADR-RES ovarian = tested on: NCI/ADR-RES ovarian
# MOLT-4 leukemia = tested on: MOLT-4 leukemia
Compound,growth (SK-MEL-2 melanoma),growth (EKVX NSCLC),growth (SN12C renal),growth (UO-31 renal),growth (TK-10 renal),growth (ACHN renal),growth (CAKI-1 renal),growth (A498 renal),growth (CCRF-CEM leukemia),growth (SR leukemia),growth (RPMI-8226 leukemia),growth (OVCAR-8 ovarian),growth (OVCAR-5 ovarian),growth (OVCAR-4 ovarian),growth (SK-OV-3 ovarian),growth (IGROV1 ovarian),growth (OVCAR-3 ovarian),growth (HS 578T breast),growth (NCI/ADR-RES ovarian),growth (MOLT-4 leukemia)
O=C(CCCCCCNC(=O)C(O)(O)C(F)(F)F)Nc1ccc(-c2ccccc2)cc1,-37.4% (active),34.2% (inactive),14.6% (inactive),-1.11% (active),5.83% (active),-18.3% (active),2.61% (active),-7.85% (active),23.6% (inactive),2.65% (active),15.1% (inactive),6.81% (active),9.32% (active),36.6% (inactive),-22.6% (active),14.3% (inactive),-16.6% (active),33.8% (inactive),7.74% (active),
Cc1ccc(C(=O)CSc2nnc(-c3ccc(-c4ccc(Cl)cc4)nc3C)o2)cc1,112% (inactive),68.6% (inactive),99.7% (inactive),93.9% (inactive),191% (inactive),95.4% (inactive),95.8% (inactive),98.2% (inactive),108% (inactive),96.5% (inactive),96.7% (inactive),107% (inactive),102% (inactive),101% (inactive),98.1% (inactive),91.6% (inactive),,102% (inactive),100% (inactive),103% (inactive)
CC(=O)/C(N=Nc1ccc2oc(=O)ccc2c1)=C(\C)O,0.338% (active),30.8% (inactive),35.6% (inactive),15.4% (inactive),23.8% (inactive),18.2% (inactive),33.3% (inactive),29.8% (inactive),13.1% (inactive),9.76% (active),12.3% (inactive),25.1% (inactive),50.8% (inactive),50% (inactive),37.1% (inactive),32.4% (inactive),,63.1% (inactive),13.3% (inactive),16.4% (inactive)
Cc1ccsc1[C@H]1c2[nH]c3ccccc3c2C[C@H]2C(=O)N(CCCCCCC(=O)NO)CC(=O)N12,92% (inactive),87.3% (inactive),86.5% (inactive),75.6% (inactive),84% (inactive),93.5% (inactive),90.6% (inactive),109% (inactive),26.5% (inactive),42% (inactive),58.8% (inactive),79.2% (inactive),73.7% (inactive),106% (inactive),105% (inactive),87.4% (inactive),,85.4% (inactive),95.9% (inactive),
Cc1ccc2c(n1)C(=O)C(Cl)=C(Nc1cccc(C)c1C)C2=O,-42% (active),31.2% (inactive),-73.4% (active),-22.8% (active),142% (inactive),-25.5% (active),56.5% (inactive),64% (inactive),2.35% (active),6.7% (active),-12.7% (active),-3.5% (active),-29% (active),-97.6% (active),117% (inactive),-58.4% (active),-97.8% (active),-13% (active),-5.45% (active),
CCN(CC)S(=O)(=O)c1ccc(-c2nc(C(Cl)Cl)nc3cc(C)nn23)cc1,89.4% (inactive),25.8% (inactive),58.6% (inactive),46.4% (inactive),79.4% (inactive),8.7% (active),29.6% (inactive),74.8% (inactive),48.9% (inactive),9.52% (active),-7.21% (active),12.3% (inactive),41.5% (inactive),34.4% (inactive),18.4% (inactive),12% (inactive),21.1% (inactive),35.6% (inactive),14% (inactive),
CCOP(=O)(OCC)OC[C@]12CCC(C)(C)C[C@H]1C1=CC[C@@H]3[C@@]4(C)CC[C@H](OP(=O)(OCC)OCC)C(C)(C)[C@@H]4CC[C@@]3(C)[C@]1(C)CC2,88.2% (inactive),55% (inactive),55.3% (inactive),34.2% (inactive),67.4% (inactive),67.2% (inactive),45.9% (inactive),79.8% (inactive),49.2% (inactive),35% (inactive),5.23% (active),60.4% (inactive),75.2% (inactive),65.9% (inactive),73.2% (inactive),68.1% (inactive),,83.2% (inactive),65.8% (inactive),32.7% (inactive)
O=C(COc1ccc(/C=C2\C(=O)Nc3ccc(F)cc32)cc1)Nc1ccccc1,122% (inactive),95.8% (inactive),102% (inactive),85.4% (inactive),118% (inactive),93.7% (inactive),82.4% (inactive),99% (inactive),96.9% (inactive),86.1% (inactive),103% (inactive),98.7% (inactive),95.8% (inactive),100% (inactive),96.9% (inactive),109% (inactive),,105% (inactive),101% (inactive),
